Bioassay records as filed in PubChem.
Tau fil binding = qHTS Assay for Tau Filament Binding. Potency, µM (series often up to 57.1 µM). 71,000 tested, 2% active. Microtubule-associated protein tau (Homo sapiens), P10636. recombinant tau filaments, thioflavin S fluorescence, 15 h; filaments grown with octadecylsulfate alongside compound. AID 596, 2007;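 further: actives lower thioflavin S fluorescence by blocking filaments or displacing dye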
Target sequence (P10636 whole entry, looked up): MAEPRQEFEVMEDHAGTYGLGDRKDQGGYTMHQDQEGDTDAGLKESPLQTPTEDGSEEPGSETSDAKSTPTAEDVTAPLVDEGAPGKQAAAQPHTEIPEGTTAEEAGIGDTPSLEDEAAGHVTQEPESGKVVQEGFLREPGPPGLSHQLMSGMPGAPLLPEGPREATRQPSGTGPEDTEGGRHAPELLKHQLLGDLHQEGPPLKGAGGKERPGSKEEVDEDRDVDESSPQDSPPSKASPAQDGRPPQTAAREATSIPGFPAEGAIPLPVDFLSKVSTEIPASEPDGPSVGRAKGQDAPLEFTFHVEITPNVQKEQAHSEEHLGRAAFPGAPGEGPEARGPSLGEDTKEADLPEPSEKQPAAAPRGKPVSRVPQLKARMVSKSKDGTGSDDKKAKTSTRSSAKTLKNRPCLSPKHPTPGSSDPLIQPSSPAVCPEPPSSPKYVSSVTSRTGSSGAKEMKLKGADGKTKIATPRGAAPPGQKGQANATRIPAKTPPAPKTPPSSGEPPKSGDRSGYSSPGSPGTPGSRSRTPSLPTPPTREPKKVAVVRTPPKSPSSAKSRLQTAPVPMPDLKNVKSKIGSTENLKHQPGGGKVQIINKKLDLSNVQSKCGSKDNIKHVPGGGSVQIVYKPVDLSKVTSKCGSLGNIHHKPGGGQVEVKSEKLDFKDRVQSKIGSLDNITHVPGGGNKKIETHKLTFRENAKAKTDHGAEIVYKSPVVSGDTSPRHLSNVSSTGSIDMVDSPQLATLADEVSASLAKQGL
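His-tagged recombinant human tau (exons 2, 3, 10; 1 uM final) fibrillized with 30 uM sodium octadecylsulfate, 15 h at 37 C, in pH 7.4 HEPES buffer with 10 uM thioflavine S and 5 mM DTT. Reduced ThS fluorescence (450/510 nm) marks activity.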
15-hLO inh = qHTS Assay for Inhibitors of 15-hLO (15-human lipoxygenase) | purified 15hLO-1, xylenol orange hydroperoxide absorbance | 74,000 tested, 1.4% active | AID 887, 2007 | Potency, µM (highest dose often 57.1 µM), actives largely listed as inhibitors | Polyunsaturated fatty acid lipoxygenase ALOX15 (Homo sapiens), P16050; further: nearly all actives have a fitted effect of over 55% in size
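Hydroperoxide formed from arachidonic acid (50 uM) by purified human 15hLO-1 (40 nM) oxidizes ferrous iron, and the ferric-xylenol orange complex is read at 573 versus 405 nm. Compounds were preincubated 15 min; reaction ran 6 min at room temperature.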
Hsp90 Hop PPI = qHTS Assay for Disrupters of an Hsp90 Co-Chaperone Interaction; Hsp90 C-terminal peptide / TPR2A (Hop) interaction, human; AlphaScreen TPR2A-His6 binding biotin-Hsp90 C-terminal peptide; Potency, µM (top dose mostly 57 µM); 71,000 tested, 0.44% active; active means well fitted curve in either direction with a large enough effect; inconclusive means small, poorly fitted or top-dose-only effect, or another doubt
DNA Pol III inh = qHTS Assay for Inhibitors of DNA Polymerase III Holoenzyme System; Potency, µM (titrated, usually from 57.1 µM); 71,000 tested, 0.25% active; reconstituted DNA polymerase III holoenzyme replication, biochemical; AID 603, 2007
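Reconstituted *E. coli* holoenzyme (0.35 nM Pol III, 1 nM beta, 154 nM SSB, 2 nM primase) was preincubated with compound for 15 min at RT. Synthesis on 1.4 nM ssM13Gori ran 35 min, then was stopped with PicoGreen/EDTA and read as dsDNA fluorescence.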
TsaE inh = qHTS Assay for Inhibitors of YjeE. tRNA threonylcarbamoyladenosine biosynthesis protein TsaE (Escherichia coli (strain …. purified YjeE enzyme, qHTS inhibition assay. Potency, µM. 71,000 tested, 0.05% active. AID 605, 2007
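Purified YjeE (10 uM) with BODIPY Texas Red-labeled ADP probe (2 uM); compounds pin-transferred, 15 min at room temperature. Binding inhibition read as decreased fluorescence polarization; ADP titration as control.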
ERK AVP inh = qHTS Assay for Inhibitors of the ERK Signaling Pathway using a Homogeneous Screening Assay; HEK293-V1b, vasopressin-stimulated pERK AlphaScreen; Potency, µM (doses to about 57.5 µM), most hits filed as inhibitors; 72,000 tested, 0.99% active; further: nearly all actives have a fitted effect of over 55% in size
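qHTS, compounds titrated on V1b-expressing HEK293 cells. Preincubation 30 min at 37C, vasopressin 25 nM for 5 min, lysis 10 min, bead incubation 5 hr at room temperature.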
Of the large screens only hits and unclear results are named; the others gave an inactive call; ! = repeats disagree. A selection: hits, their analogues and other compounds. The true share with any hit is near 4.2%. Unless noted, the call rests on the fitted dose curve; in most records, active means well fitted curve in the direction sought with a large enough effect; inconclusive means small, poorly fitted or top-dose-only effect, or another doubt; inactive means no such curve, though single readings can be large; an effect the other way counts as inactive or inconclusive.

O=S(=O)(c1cccc2nsnc12)N1CCc2ccccc2C1	Tau fil binding 20µM, ERK AVP inh inconclusive
O=C(CSc1ccc2c(c1)OCCO2)NCc1ccco1	none
Nc1cc(N)cc(-c2nc3ccccc3[nH]2)c1	Tau fil binding 6.3µM, Hsp90 Hop PPI inconclusive
Cc1noc(C)c1COC(=O)CCC(=O)c1ccc(F)cc1	none
O=C(Nc1ccc(N2CCN(C(=O)c3ccccc3)CC2)cc1)c1cc2ccccc2o1	15-hLO inh inconclusive, ERK AVP inh 1µM
Cc1nc2cnc(N(C)C)nc2n(C2CC2)c1=O	ERK AVP inh inconclusive
COC(=O)c1cc2nc(-c3ccc(OC)cc3)cc(C(F)(F)F)n2n1	none
Cc1cc(C(=O)CSc2nnc(N)s2)c(C)n1CCc1ccc(Cl)cc1	none
Cn1cc(C2=C(c3cn(CCCSC(=N)N)c4ccccc34)C(=O)NC2=O)c2ccccc21	15-hLO inh 20µM, ERK AVP inh 2µM (no result: Tau fil binding, Hsp90 Hop PPI, DNA Pol III inh, TsaE inh)
CS(=O)(=O)N(Cc1ccccc1)c1ccc(C(=O)NC2CCCCC2O)cc1 (stereo not drawn)	none
O=C(CSc1nnc(-c2ccccc2)o1)N1CCN(c2ccccc2)CC1	Tau fil binding 10µM, 15-hLO inh inconclusive
CC(C)[C@H](NC(=O)Nc1cccc(C(F)(F)F)c1)C(=O)O	none
CCc1cccc2c1NC(=O)[C@]21[C@@H]2C(=O)N(Cc3ccccc3)C(=O)[C@@H]2[C@@H]2CCCN21	Tau fil binding 25µM, ERK AVP inh inconclusive
O=C(O)CSc1nc2ccc(Cl)cc2[nH]1	none
CC1O[C@@H](O[C@@H]2C(O)C[C@H](O[C@@H]3C(O)C[C@@H](OC4CC[C@@]5(C)C6CC[C@]7(C)C(C8=CC(=O)OC8)CC[C@@]7(O)C6CC[C@@H]5C4)OC3C)OC2C)CC(O)[C@H]1O (stereo partly drawn)	none (no result: Tau fil binding, Hsp90 Hop PPI, DNA Pol III inh, TsaE inh)
CN1CCN(c2ccnc(-c3ccoc3)n2)CC1	15-hLO inh 15.8µM
Cc1nnc2ccc(N3CCN(C(=O)c4ccccc4)CC3)nn12	none
COc1ccccc1N1CCN(S(=O)(=O)c2ccc3c4c(cccc24)C(=O)N3)CC1	15-hLO inh inconclusive
O=C(C[n+]1ccc2ccccc2c1)c1ccc2ccc3ccccc3c2c1	Tau fil binding 2µM
COc1ccc(OC)c(N)c1	Tau fil binding 12.6µM
COc1ccc2[nH]cc(CCNc3nc(-c4cccnc4)nc4ccccc34)c2c1	Tau fil binding 25.1µM
C=CCc1cccc(CNc2nc3ccccc3n2CCN2CCOCC2)c1O	Tau fil binding 25.1µM
COc1cccc2cc(C(C)N(CCCN3CCOCC3)C(=O)Nc3ccccc3)oc12 (stereo not drawn)	none
CCN(CC)c1ccc(NC(=O)CN2CCN(c3ccc(F)cc3)CC2)cc1	Tau fil binding inconclusive
O=C1C=CC(=O)C2=C1C1c3ccccc3C2c2ccccc21	15-hLO inh 0.794µM (no result: Tau fil binding, Hsp90 Hop PPI, DNA Pol III inh, TsaE inh)
c1cncc(-c2ccc3ncnc(NC4CCNCC4)c3c2)c1	none
c1ccc(NCCCNc2ccccc2)cc1	none
COc1ccc(N2CCN(C(=O)c3ccc4nc(N5CCCCC5)sc4c3)CC2)cc1	ERK AVP inh inconclusive
COc1ccc(Cn2nnnc2C(c2cc3cc(C)cc(C)c3[nH]c2=O)N2CCOCC2)cc1 (stereo not drawn)	none
COc1ccc(-c2cnc(N)nc2-c2ccc(OC)cc2O)cc1	Tau fil binding inconclusive, ERK AVP inh inconclusive
CCOC(=O)N1CCC(NC(=O)c2cccc3c2C(=O)N(c2ccc(OC)cc2)C3)CC1	15-hLO inh inconclusive
C[C@H](NC(=O)/C(C#N)=C/c1ccc(O)c(O)c1)c1ccccc1	Tau fil binding inconclusive, 15-hLO inh 0.251µM, Hsp90 Hop PPI 7.94µM!, ERK AVP inh 10µM
FC(F)(F)c1cc(CN2CCC3(CCNCC3)CC2)cc(C(F)(F)F)c1	Tau fil binding 12.6µM
CN=C1N[C@H](c2ccccc2)N(c2ccccc2)S1	Tau fil binding inconclusive, 15-hLO inh 0.794µM
CC(C)C1NC2(C(=O)c3ccccc3C2=O)C2C(=O)N(c3ccc(F)cc3)C(=O)C12 (stereo not drawn)	none (no result: Tau fil binding, Hsp90 Hop PPI, DNA Pol III inh, TsaE inh, ERK AVP inh)
CCC(C)Nc1ccc(NC(C)CC)cc1 (stereo not drawn)	Tau fil binding 15.8µM, 15-hLO inh inconclusive, Hsp90 Hop PPI inconclusive, TsaE inh 100µM
Cc1ccc(O)c(N=Nc2ccccc2)n1	Tau fil binding inconclusive, 15-hLO inh 13µM, ERK AVP inh inconclusive
Cc1onc(-c2ccccc2)c1C(=O)Nc1ccc2c(c1)OCO2	Tau fil binding 16µM
CCNc1sc(C(=O)c2cccs2)c(N)c1-c1nc2ccccc2s1	Tau fil binding 13µM, 15-hLO inh inconclusive, Hsp90 Hop PPI inconclusive, ERK AVP inh inconclusive
CN1CCN(c2ccc(NC(=O)COc3ccccc3Cl)cc2)CC1	Tau fil binding 15.8µM
COc1ccc(C2(C(=O)O)CCCC2)cc1	none
Cn1ccc2cc3c(cc21)CCN3C(=O)Nc1cccnc1	Tau fil binding 31.6µM, ERK AVP inh inconclusive
CC(C)N(C)C1CCN(C(=O)Nc2ccc(Cl)c(Cl)c2)CC1	none
Cc1cccc(CSc2nnc(-c3ccccn3)n2N)c1	Hsp90 Hop PPI inconclusive
O=C(CC1SC2=NCCN2C1=O)Nc1ccc(Cl)cc1 (stereo not drawn)	none
CCc1ccc2oc(-c3cc(N)ccc3Cl)nc2c1	15-hLO inh inconclusive
Cn1c(N)c(C(=O)NCc2ccccc2)sc1=S	15-hLO inh 13µM
COc1ccccc1-n1c(SCC(=O)Nc2nnc(C)s2)nc2c(c1=O)SCC2	none
CN1CCN(c2ncc3nc(-c4ccccc4)c(=O)n(Cc4cccs4)c3n2)CC1	none
Cn1ccnc1Sc1nc(Nc2cccc(Cl)c2)nc(N2CCOCC2)n1	none
CCOc1ccc(CCNc2cc(C)nc3ncnn23)cc1OCC	ERK AVP inh 25.1µM
CN(C)c1ccc(C(=C2C=CC(=[N+](C)C)C=C2)c2ccccc2)cc1	Tau fil binding 0.2µM!, 15-hLO inh 32µM!, Hsp90 Hop PPI inconclusive, ERK AVP inh 13µM
CC1=C(/C=C/C(C)=C/C=C/C(C)=C/C(=O)Nc2ccc(O)cc2)C(C)(C)CCC1	Tau fil binding 3.2µM, 15-hLO inh inconclusive
Oc1ccccc1-c1cc(-c2ccccc2Cl)[nH]n1	15-hLO inh 12.6µM
